Screens deposited in PubChem by Small Molecule Screening Facility, UW Madison.
The sample as a whole holds a higher share of hits than the screen did.
RMI-FANCM inh: RMI-FANCM interaction inhibition; Fluorescence polarization, RMI core complex with F-MM2 peptide; stronger effect = lower value; FP signal (polarization) at 33 µM; 70,000 compounds, 0.58% hits; in the data active means FP signal below about 40
Active calls of the source: *; ! = not confirmed by another sample.

SMILES	RMI-FANCM inh
Cc1c(NC(=O)CCCCCN2C(=O)/C(=C\c3cccs3)SC2=S)c(=O)n(-c2ccccc2)n1C	65
COc1ccc(NC(=O)CO)cc1	68
COc1ccc(NC2=CC(=O)C=CC2=O)cc1	30*
COc1ccc(CC(=O)NCC(c2cccc3ccccc23)N(C)C)cc1 (centres undefined)	51
COc1cc(/C=C/C(=O)N2CCN(Cc3nc(C)cs3)CC2)cc(OC)c1OC	62
O=[N+]([O-])c1ccc(Sc2ccc(Cl)cc2Cl)c2nonc12	33*
N/C(CC(=O)Nc1ccc(F)c(F)c1F)=N/O	35*
CCc1c(C#N)c(SCC(=O)c2cc(C)n(CCOC)c2C)nc2c1C(=O)CC(C)(C)C2	96
CCCN1CCCc2cc(CCNC(=O)C(=O)NC(C)C)ccc21	67
CCCc1cc(=O)n(CC(=O)NCc2ccc3c(c2)OCO3)c(-n2nc(C)cc2C)n1	56
Cc1onc(-c2ccccc2)c1C(=O)NNC(=O)C1CC1	61
COC(=O)c1ccc2nc(NC(=O)c3ccc(N(C)C)cc3)sc2c1	-15*
Cc1cc(=O)oc2c(O)c(O)ccc12	66
COc1ccccc1NC(=O)c1ccc(CSc2nc(C)cc(C)n2)cc1	78
O=C(CSc1nccs1)N1CCN(c2ccccc2)CC1	53
CCOC(=O)c1cnc2c(c(C)nn2C)c1NCc1ccco1	60
CCCc1noc(C)c1C(=O)O	-5*
O=[N+]([O-])c1cccc(-c2nnc3c4cnn(-c5ccc(F)cc5)c4ncn23)c1	64
C(#Cc1ccc(-c2ccn[nH]2)s1)c1ccccc1	57
CCCN1CCCc2cc(CCNC(=O)c3cccc(OC)c3OC)ccc21	65
CCOC(=O)c1c(NC(=O)c2ccc(Br)s2)sc(C)c1C	79
COC(=O)c1ccc(OCC(O)CN2CCN(CCN3C(=O)c4cccc5cccc(c45)C3=O)CC2)cc1 (centres undefined)	56
Cc1ccc(SCCC(=O)Nc2nc3c(s2)CC(C)CC3)cc1 (centres undefined)	56
O=C(NCC1CCN(C2CCCC2)CC1)C(=O)Nc1ccc(F)cc1F	75
COc1cccc2cc(C(=O)Nc3nnc(-c4ccc(SC)cc4)o3)oc12	32*
SMILES	RMI-FANCM inh
O=C(Cc1csc(SCc2ccc(Br)cc2)n1)NCc1cccs1	80
O=S(=O)(c1ccc(F)c(Cl)c1)N1CCN(Cc2ccc3c(c2)OCO3)CC1	57
Cc1cc(C)c(C#N)c(Sc2ncnc3sc4c(c23)CCCC4)n1	57
CS(=O)(=O)c1cccc(-c2nnc(NC(=O)c3ccc(S(=O)(=O)N4CCc5ccccc5C4)cc3)o2)c1	64
COc1ccccc1NC(=O)N1CCn2cccc2C1c1ccc(Br)cc1 (centres undefined)	56
O=C(Nc1nc2c(s1)CCc1ccccc1-2)c1nc2ccccc2s1	58
Cc1ccc(N2C(=O)CSC23CCCCC3)cc1C	60
O=C(NCCOc1ccccc1)Nc1ccc2c(c1)OCO2	62
CCOC(=O)c1ccc(N2CCOCC2)c(N=Cc2cc(Cl)cc(Cl)c2O)c1	15*
O=C(O)c1ccc2c(c1)OCCO2	53
O=C(CC1SC(=Nc2ccc(C3CCCCC3)cc2)NC1=O)Nc1ccc(F)cc1 (centres undefined)	54
O=C(O)CC1SC(=Nc2ccc(O)cc2)NC1=O (centres undefined)	62
Cc1nc2sc(C)c(C)n2c(=O)c1NC(=O)CSCc1ccccc1	63
S=c1nccc(-c2ccc(-c3cccs3)s2)[nH]1	33*
O=C(Cn1cc(S(=O)(=O)c2ccccc2)c2ccccc21)NCc1ccccn1	57
CCOC(=O)c1oc2ccccc2c1NC(=O)c1ccc([N+](=O)[O-])o1	68
O=C(/C=C/c1ccc(-c2cccc(Br)c2)o1)c1ccco1	77
O=C(N/N=C\c1cc(Cl)cc(Cl)c1O)c1ccncc1	15
O=C(Nc1ccc(F)c(C(F)(F)F)c1)C1CCN(c2ccc(-c3ccco3)nn2)CC1	68
Cc1cc(-c2nnc(NC(=O)Cc3ccc(C(C)C)cc3)o2)nn1C	74
Oc1c(Cl)cc(Cl)cc1C=Nc1ccc2nc[nH]c2c1	12*
O=[N+]([O-])c1ccc(Oc2ncnc3cc(Cl)ccc23)nc1	56
NC(=O)c1c(NC(=O)CS(=O)(=O)c2ccccc2)sc2c1CCN(Cc1ccccc1)C2	21*
N#CC(=C(O)c1ccccc1Br)c1nc2ccccc2[nH]1	14*
CC(=O)N1CCc2c(sc(NC(=O)c3cc(=O)c4ccccc4o3)c2-c2nc3ccccc3s2)C1	-23
SMILES	RMI-FANCM inh
Cc1ccc(S(=O)(=O)CC(=O)Nc2sc3c(c2C(N)=O)CCN(C(C)C)C3)cc1	57
CCCN1CCCc2cc(CCNC(=O)c3ccccc3OCC)ccc21	23*
Clc1ccc2c(Nc3ccc4c(c3)OCO4)ccnc2c1	58
O=C(NCc1ccsc1)c1c(F)cccc1Cl	68
CS(=O)(=O)Nc1ccc(/C(N)=N\OC(=O)Nc2ccc(C(F)(F)F)cc2)cc1	56
CC1CCN(C2=NC(=O)/C(=C\c3ccccc3)S2)CC1	58
Cc1cccn2cc(CCNS(=O)(=O)c3ccc(F)cc3)nc12	59
CN1C(=O)/C(=C\C=C\c2ccccc2)SC1=S	59
CC(C)(C)c1cc(N2CCN(C3CCCC3)CC2)n2ncc(-c3ccccc3)c2n1	60
CS(=O)(=O)N1CCCC(C(=O)Nc2nc(-c3ccncc3)cs2)C1 (centres undefined)	65
N#CCCSc1ccccc1NC(=O)c1ccc(Cl)s1	59
O=C(CSc1ccc(-c2ccc(-n3cccn3)cc2)nn1)Nc1ccc(F)c(Cl)c1	73
O=C1c2cc(Cl)c(Cl)cc2C(=O)N1c1ccc(Oc2ccccc2)cc1	64
CC(=O)N1CCc2cc(NC=C(C#N)C#N)ccc21	56
O=C(NCCc1ccccc1)C(=O)NCC1CCN(C2CCCC2)CC1	76
COCCN1CCCc2ccc(NS(=O)(=O)c3cc(C)c(C)cc3OC)cc21	60
COc1ccc(/C=N\N=C2\NC(=O)C(CC(=O)Nc3sc4c(c3C#N)CCCC4)S2)cc1 (centres undefined)	58
CCC(=O)O[C@H]1[C@H](O[C@@H]2[C@@H](C)[C@H](O[C@H]3C[C@@](C)(OC)[C@@H](O)[C@H](C)O3)[C@@H](C)C(=O)O[C@H](CC)[C@@](C)(O)[C@H](O)[C@@H](C)C(=O)[C@H](C)C[C@@]2(C)O)O[C@H](C)C[C@@H]1N(C)C	62
O=C(Nc1c(F)cccc1F)N1CCn2cccc2C1c1cccnc1 (centres undefined)	53
O=C(CSc1nccn2nc(-c3ccc(Cl)cc3)cc12)NCCc1ccccc1	77
COc1cc(CSc2nc(CC(=O)Nc3nccs3)cs2)cc(OC)c1	58
O=C(NC(=S)N1CCN(c2ccc(F)cc2)CC1)c1ccccc1	59
COc1ccc(-c2cc(-c3ccc(Cl)cc3)nc3sc(C(=O)N4CCOCC4)c(N)c23)cc1	-18*
CCOC(=O)c1oc2ccccc2c1NC(=O)c1ccc(C)c([N+](=O)[O-])c1	55
CC(=O)Nc1ccc(NC(=O)CSc2ccc(S(=O)(=O)C(F)(F)F)cc2[N+](=O)[O-])cc1	66
SMILES	RMI-FANCM inh
O=C1/C(=C/c2ccc([N+](=O)[O-])cc2)SC(=S)N1CCS(=O)(=O)O	72
O=C(Nc1ncnc2sccc12)c1ccc(C(=O)c2ccccc2)cc1	76
Cc1ccc(S(=O)(=O)N=C2C=CC(=O)C(Cl)=C2)c(C)c1	-12*
O=C(CCn1cnc2c(cnn2-c2ccc(F)cc2)c1=O)NCCc1c[nH]c2ccccc12	74
COc1ccc(-c2c3c(nc4sc(C(=O)c5ccc6c(c5)OCCO6)c(N)c24)CC(C)(C)CC3=O)cc1	-6*
N=c1c2cnn(-c3ccccc3)c2ncn1/N=C\c1ccc([N+](=O)[O-])cc1	39*
O=C(NCCOc1ccc2nnc(-c3ccccc3Cl)n2n1)c1c(F)cccc1F	68
CCOC(=O)C(=Cc1ccc(-c2ccccc2[N+](=O)[O-])o1)C(=O)OCC	58
